# According to PubChem BioAssay:
# Activity calls are given as the source filed them.
# How the values were obtained:
# Albumin (Bos taurus) = Albumin (Bos taurus) (UniProt P02769); experiment: compounds binding labelled BSA control protein – biochemical, small-molecule microarray, Alexa647 label, 635/667 nm fluorescence, artefact control for SMM control protein annotation, profiling panel (AID 1118); details: BSA-A647 binding, fluorescence 635 nm, higher = more signal;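 note: score merges 667 nm emission intensity and signal-to-noise per printed compound spot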
# Chain of Albumin (Bos taurus) (P02769 whole entry, looked up): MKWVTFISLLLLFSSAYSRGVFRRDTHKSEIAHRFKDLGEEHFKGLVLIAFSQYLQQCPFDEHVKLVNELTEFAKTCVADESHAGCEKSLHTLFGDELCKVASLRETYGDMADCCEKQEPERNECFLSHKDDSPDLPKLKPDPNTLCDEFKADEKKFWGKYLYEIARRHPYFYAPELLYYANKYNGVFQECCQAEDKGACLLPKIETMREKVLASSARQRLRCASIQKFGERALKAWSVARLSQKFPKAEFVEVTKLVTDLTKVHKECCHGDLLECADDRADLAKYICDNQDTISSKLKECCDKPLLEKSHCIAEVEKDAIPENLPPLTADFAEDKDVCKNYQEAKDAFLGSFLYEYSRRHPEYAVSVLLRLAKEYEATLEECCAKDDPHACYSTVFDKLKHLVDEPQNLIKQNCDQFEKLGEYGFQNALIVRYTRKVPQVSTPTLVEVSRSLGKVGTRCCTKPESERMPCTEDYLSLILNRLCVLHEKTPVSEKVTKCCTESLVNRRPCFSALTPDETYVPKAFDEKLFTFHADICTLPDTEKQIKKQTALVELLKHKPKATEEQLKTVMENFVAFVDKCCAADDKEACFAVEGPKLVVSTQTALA
# [1] = probe aXIP binding to arrayed compounds – biochemical, NeuroSMM set, 635/667 nm fluorescence, primary screen (AID 1119); details: small-molecule microarray, higher = more signal, called active from +8 up or from −8 down;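 note: probe is the protein aXip251-270 applied at 1 µg/mL to compound-printed slides; binding of probe to printed compounds measured as 667 nm fluorescence plus signal to noise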
# [2] = probe aNOTCH3 binding on compound microarray – biochemical, small-molecule microarray, 635/667 nm fluorescence, primary screen (AID 1120); details: higher = more signal;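 note: probe is a biotin-tagged antibody raised against NOTCH3 rather than NOTCH3 protein; score merges spot fluorescence near 667 nm with spot signal to noise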
# [3] = probe aNOTCH2 binding on compound microarray – biochemical, small-molecule microarray, 635/667 nm fluorescence, primary screen (AID 1121); details: higher = more signal;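 note: score merges feature fluorescence read at 667 nm with its signal to noise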
# [4] = target: Carbonic anhydrase 2 (Homo sapiens) (UniProt P00918); experiment: compounds binding carbonic anhydrase 2 – biochemical, small-molecule microarray, Alexa647-labelled CAII, profiling panel (AID 1122); details: CAII-A647 binding fluorescence, higher = more signal
# [5] = COS7 lysate on small-molecule microarray, probe aHis, 635 nm (AID 1123); details: COS7 cell lysate, fluorescence, higher = more signal;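 note: z-score combines 667nm fluorescence intensity with signal-to-noise per printed compound spot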
# [6] = probe aLAP1 signal on lysate-treated microarray – cell lysate, small-molecule microarray, COS7 lysate, primary screen (AID 1124); details: probe aLAP1, fluorescence, higher = more signal;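 note: lysate comes from COS7 cells expressing LAP1 and is applied at 0.3 µg/mL; score merges spot fluorescence near 667 nm with signal-to-noise over triplicate slides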
# Sam68 (KHDRBS1) = experiment: compounds binding KHDRBS1 protein – biochemical, small-molecule microarray, 635 nm fluorescence, primary screen (AID 1125); details: higher = more signal;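 note: score merges 667 nm channel intensity with signal to noise over triplicate slides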
# [7] = system: Chordin-like protein 2 (CHRDL2); experiment: compounds binding chordin-like 2 – biochemical, small-molecule microarray, 635 nm fluorescence, primary screen (AID 1126); details: fluorescence 635 nm, higher = more signal;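 note: printed compound slides probed with Chrdl2 protein at 4 µg/mL for 1 h at 4 C; score merges 667 nm emission intensity with signal to noise over three replicate slides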
# [8] = target: Concanavalin-A (Canavalia ensiformis) (UniProt P02866); experiment: compounds binding concanavalin A lectin – biochemical, small-molecule microarray, Alexa647 label, 635 nm, artefact control for SMM control protein annotation, primary screen (AID 1127); details: ConA-A647 binding fluorescence, higher = more signal;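 note: z combines 667 nm emission intensity with signal-to-noise across three replicate slides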
# Chain of Concanavalin-A (Canavalia ensiformis) (P02866 whole entry, looked up): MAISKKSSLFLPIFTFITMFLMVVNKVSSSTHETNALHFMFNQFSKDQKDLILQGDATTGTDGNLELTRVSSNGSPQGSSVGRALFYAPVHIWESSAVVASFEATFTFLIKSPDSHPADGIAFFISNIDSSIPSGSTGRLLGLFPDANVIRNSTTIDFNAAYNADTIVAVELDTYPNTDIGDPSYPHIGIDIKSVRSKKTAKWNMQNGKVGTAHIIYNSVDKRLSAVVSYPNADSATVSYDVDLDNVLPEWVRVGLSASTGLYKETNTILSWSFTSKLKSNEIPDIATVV
# [9] = compounds binding Alexa647 anti-His antibody – biochemical, small-molecule microarray, 635 nm fluorescence, artefact control for SMM control protein annotation, primary screen (AID 1128); details: higher = more signal;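 note: score merges feature fluorescence with signal-to-noise for each printed compound spot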
# [10] = system: Human papillomavirus type 1a E7 protein (residues 1-88); experiment: HPV1a E7 small-molecule binders, primary screen, biochemical, small-molecule microarray, residues 1-88, 635 nm (AID 1129); details: small-molecule microarray binding, fluorescence 635 nm; higher = more signal
# [11] = target: Focal adhesion kinase 1 (Homo sapiens) (UniProt Q05397); experiment: PTK2 protein binding on printed compound slides – biochemical, small-molecule microarray, 635/667 nm fluorescence, BSA, DTT, primary screen (AID 1130); details: 635 nm fluorescence, higher = more signal;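 note: composite of spot emission at 667 nm and signal to noise over triplicate slides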
# Chain of Focal adhesion kinase 1 (Homo sapiens) (Q05397 whole entry, looked up): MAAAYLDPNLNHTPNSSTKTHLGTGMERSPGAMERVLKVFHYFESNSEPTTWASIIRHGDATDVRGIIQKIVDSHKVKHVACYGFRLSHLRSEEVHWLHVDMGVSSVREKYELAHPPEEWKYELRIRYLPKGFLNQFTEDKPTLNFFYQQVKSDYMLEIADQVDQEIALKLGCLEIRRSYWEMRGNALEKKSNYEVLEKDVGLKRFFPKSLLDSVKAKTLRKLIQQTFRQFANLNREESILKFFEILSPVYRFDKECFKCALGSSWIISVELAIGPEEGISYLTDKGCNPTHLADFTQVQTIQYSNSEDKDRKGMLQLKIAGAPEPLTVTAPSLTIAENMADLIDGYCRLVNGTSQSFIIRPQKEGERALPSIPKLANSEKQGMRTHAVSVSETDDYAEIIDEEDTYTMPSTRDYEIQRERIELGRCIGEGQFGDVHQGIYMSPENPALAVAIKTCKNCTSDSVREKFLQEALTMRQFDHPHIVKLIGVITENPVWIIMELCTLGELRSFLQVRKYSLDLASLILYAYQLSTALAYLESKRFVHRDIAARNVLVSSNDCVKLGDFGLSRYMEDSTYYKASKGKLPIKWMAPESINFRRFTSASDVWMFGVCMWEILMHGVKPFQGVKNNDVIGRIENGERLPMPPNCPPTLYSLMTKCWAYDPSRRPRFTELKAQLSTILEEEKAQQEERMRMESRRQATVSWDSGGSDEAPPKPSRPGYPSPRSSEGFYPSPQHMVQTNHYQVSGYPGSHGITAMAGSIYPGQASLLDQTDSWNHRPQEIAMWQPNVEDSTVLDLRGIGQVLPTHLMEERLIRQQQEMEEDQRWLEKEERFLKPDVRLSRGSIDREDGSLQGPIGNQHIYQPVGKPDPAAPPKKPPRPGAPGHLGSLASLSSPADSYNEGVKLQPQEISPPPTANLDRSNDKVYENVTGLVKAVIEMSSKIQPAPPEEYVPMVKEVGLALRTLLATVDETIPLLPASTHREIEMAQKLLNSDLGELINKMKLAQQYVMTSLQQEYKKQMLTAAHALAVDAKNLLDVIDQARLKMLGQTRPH
# [12] = system: Fibrinogen (Alexa647-labelled); experiment: Alexa647-fibrinogen binding to printed small molecules – biochemical, small-molecule microarray, 635/667 nm fluorescence, artefact control for SMM control-protein annotation, profiling panel (AID 1131); details: fibrinogen-A647 binding fluorescence, higher = more signal;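 note: z-score merges 667 nm fluorescence with per-spot signal-to-noise over triplicate slides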
# [13] = target: Follistatin (Homo sapiens) (UniProt P19883); experiment: FST protein binding to printed compounds – biochemical, small-molecule microarray, 635/667 nm fluorescence, primary screen (AID 1132); details: 635 nm fluorescence, higher = more signal
# Chain of Follistatin (Homo sapiens) (P19883 whole entry, looked up): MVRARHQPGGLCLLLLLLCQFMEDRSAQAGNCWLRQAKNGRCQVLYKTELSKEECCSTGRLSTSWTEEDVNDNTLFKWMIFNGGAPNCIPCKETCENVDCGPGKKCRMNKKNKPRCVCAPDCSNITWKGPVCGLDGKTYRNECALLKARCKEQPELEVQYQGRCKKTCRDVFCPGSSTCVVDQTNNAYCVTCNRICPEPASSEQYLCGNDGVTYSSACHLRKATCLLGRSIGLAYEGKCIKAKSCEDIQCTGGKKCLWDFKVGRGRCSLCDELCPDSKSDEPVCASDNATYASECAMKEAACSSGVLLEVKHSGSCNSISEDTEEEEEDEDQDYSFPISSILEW
# [14] = target: Fibroblast growth factor 2 (Homo sapiens) (UniProt P09038); experiment: basic fibroblast growth factor binding to printed compounds – biochemical, small-molecule microarray, 635/667 nm fluorescence, primary screen (AID 1133); details: FGF2, fluorescence 635/667, higher = more signal
# Chain of Fibroblast growth factor 2 (Homo sapiens) (P09038 whole entry, looked up): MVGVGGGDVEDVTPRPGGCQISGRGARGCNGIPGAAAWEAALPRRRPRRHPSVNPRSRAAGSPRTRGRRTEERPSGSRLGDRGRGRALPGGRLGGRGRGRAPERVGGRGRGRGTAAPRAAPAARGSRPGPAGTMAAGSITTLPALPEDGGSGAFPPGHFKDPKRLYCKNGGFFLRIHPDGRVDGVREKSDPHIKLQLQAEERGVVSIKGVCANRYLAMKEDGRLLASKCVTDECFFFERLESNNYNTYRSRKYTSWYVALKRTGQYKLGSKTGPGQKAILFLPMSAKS
# [15] = JC-1 mitochondrial potential readout, lung cancer cells – cell-based, A549, JC-1 fluorescence, basal, 24 h, 100 nL, profiling panel (AID 1138); details: higher = more signal;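 note: A549 lung adenocarcinoma cells under basal conditions with no added stimulus; test concentration not given here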
# Lefty1 = Lefty1 protein binding to printed compounds – biochemical, small-molecule microarray, 635/667 nm fluorescence, primary screen (AID 1139); details: fluorescence 635/667, higher = more signal
# [16] = system: wheat germ agglutinin (Triticum aestivum), Alexa647-labelled; experiment: Alexa647-WGA lectin binding to printed small molecules – biochemical, small-molecule microarray, 635/667 nm fluorescence, artefact control for SMM control-protein annotation, profiling panel (AID 1140); details: WGA-A647 binding, 635 nm fluorescence, higher = more signal;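 note: score merges 667 nm feature emission with signal to noise over triplicate slides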
# [17] = target: Luciferin 4-monooxygenase (Photinus pyralis) (UniProt P08659); experiment: inhibition of purified Photinus pyralis luciferase – biochemical, luminescence, purified enzyme, 2006 set, primary screen (AID 1141); details: purified firefly luciferase, SteadyGlo luminescence, 30 min; higher = more signal, called active from +8 up or from −8 down;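 note: cell-free assay with purified firefly luciferase at 100 ng per well in PBS; test concentration not given here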
# Chain of Luciferin 4-monooxygenase (Photinus pyralis) (P08659 whole entry, looked up): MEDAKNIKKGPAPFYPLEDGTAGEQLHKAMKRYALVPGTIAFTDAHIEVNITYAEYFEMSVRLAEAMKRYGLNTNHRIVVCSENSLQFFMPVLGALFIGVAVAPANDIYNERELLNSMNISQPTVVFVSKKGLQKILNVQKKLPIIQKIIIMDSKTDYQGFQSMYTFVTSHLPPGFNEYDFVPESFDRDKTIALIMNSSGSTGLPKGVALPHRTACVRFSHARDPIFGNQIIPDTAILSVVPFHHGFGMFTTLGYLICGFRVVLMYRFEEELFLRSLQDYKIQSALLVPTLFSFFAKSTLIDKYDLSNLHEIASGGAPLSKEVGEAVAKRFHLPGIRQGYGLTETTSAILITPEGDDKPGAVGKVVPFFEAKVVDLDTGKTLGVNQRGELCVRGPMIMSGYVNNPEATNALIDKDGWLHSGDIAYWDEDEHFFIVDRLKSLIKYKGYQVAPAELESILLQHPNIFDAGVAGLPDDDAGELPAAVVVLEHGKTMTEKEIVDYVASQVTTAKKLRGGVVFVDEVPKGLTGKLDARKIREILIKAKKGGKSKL
Compound,composite z-score (Albumin (Bos taurus)),composite Z-score [1],composite z-score [2],composite z-score [3],composite z-score [4],composite z-score [5],composite z-score [6],composite z-score (Sam68 (KHDRBS1)),composite z-score [7],composite z-score [8],composite z-score [9],composite z-score [10],composite z-score [11],composite z-score [12],composite z-score [13],composite z-score [14],z-score [15],composite z-score (Lefty1),composite z-score [16],z-score [17]
CN1C(=O)C2C=CC(C(O)c3ccc(I)cc3)N(N(c3ccccc3)c3ccccc3)C2C1=O (stereo not given),0.626,0.263 (inactive),-0.0328,0.0129,0.243,0.307,0.249,-0.397,0.0635,0.326,-0.456,-0.0563,-0.164,0.25,0.524,-0.394,1.74,-0.432,0.536,0.899 (inactive)
Cc1c(NC(=O)/C(C#N)=C/C=C/c2ccc([N+](=O)[O-])cc2)c(=O)n(-c2ccccc2)n1C,0.974,0.947 (inactive),0.144,0.0966,0.584,2.23,0.82,1.3,0.0495,1.04,2.04,1.18,-0.0384,1.02,1.06,1.11,0.138,0.78,0.685,-4.99 (inactive)
CC(C)N1C(=O)[C@@]2(Cc3ccccc31)c1ccccc1C(=O)N(Cc1ccccc1C(F)(F)F)[C@H]2c1ccc(CO)cc1,-0.832,0.795 (inactive),-0.374,0.0015,0.754,-0.011,0.739,1.01,1.14,1.1,0.175,0.174,0.368,-0.0628,0.902,1.18,-0.602,0.76,-0.203,-0.301 (inactive)
C[C@]1(C(=O)NC2CC2)c2ccccc2C(=O)N(Cc2cc(F)cc(C(F)(F)F)c2)[C@H]1c1ccc(CO)cc1,-0.1,0.004 (inactive),-0.368,-0.164,0.759,2.23,0.522,-0.0456,-1.61,-0.0372,1.26,-0.0534,-0.695,-0.331,0.719,-0.785,-0.057,0.0495,-0.692,0.851 (inactive)
CC1C2C(CCCO)=CC(C3C(=O)N(C)C(=O)C23)N1Cc1cccc(OC(F)(F)F)c1 (stereo not given),1,-0.0186 (inactive),0.126,0.0083,0.854,2.43,0.267,1.29,-0.262,0.96,0.503,1.2,0.849,0.971,0.301,0.303,-0.703,0.286,0.877,-1.02 (inactive)
COC(=O)[C@@]1(Cc2ccc(F)cc2)[C@H]2c3cc(C(=O)N4CCCC4)n(CCSCCO)c3C[C@H]2CN1C(=O)c1ccccc1,0.855,-0.338 (inactive),0.241,0.231,0.839,3.25,0.258,0.644,-0.562,0.532,0.163,0.767,1.11,0.982,-0.16,-0.79,0.281,-0.973,0.679,0.5 (inactive)
COC(=O)[C@@]1(Cc2ccc(F)cc2)[C@@H]2C(=CC(=O)[C@H]2CC(=O)C(=O)N2CCCC2)CN1C(=O)c1ccccc1,1.02,-0.131 (inactive),1.24,0.845,0.65,3.14,0.805,1.22,0.484,0.455,0.323,1.24,0.348,0.998,1.26,0.674,0.711,0.903,1.23,-8.12 (active)
Cc1ccc(S[C@]2(C(=O)NC3CC3)CC(=O)N(C3Cc4ccccc4C3)[C@@H]2c2ccc(CO)cc2I)cc1,-0.15,-0.216 (inactive),-0.283,-0.121,0.535,0.897,1.68,-0.5,-0.486,0.0714,0.447,0.275,-0.3,0.484,0.0932,-0.115,1.57,-1.32,-0.409,-1.28 (inactive)
C=CCOC(=O)[C@@H]1[C@H]2C(=O)O[C@H](c3ccccc3)[C@H](c3ccccc3)N2[C@H](c2ccc(OCCOC(=O)[C@H]3C[C@H]4C(=O)N[C@@H](CCCCN(C)C)C(=O)N4[C@H]3c3cccc(OCCO)c3)cc2)[C@@]12C(=O)Nc1ccccc12,0.172,0.597 (inactive),-0.2,0.0018,0.656,0.668,0.781,0.846,0.0523,0.682,2.06,-0.246,0.0815,0.498,0.519,0.382,-0.407,-0.0986,0.517,0.892 (inactive)
C=CCC(OC(C)=O)[C@@H]1[C@@H](N(Cc2cccc3ccccc23)C(=O)c2ccc(C)cc2)c2cc(OCCCO)ccc2N1C(=O)Cc1ccc2ccccc2c1 (stereo not given in full),0.706,-0.758 (inactive),-0.0044,-0.149,0.15,0.738,-0.0124,-1.29,0.0854,-0.0292,-0.2,-0.0179,0.358,0.535,0.142,-0.0243,1.62,-0.136,-0.0836,-0.667 (inactive)
O=C1C2C=CC(C(O)C(c3ccccc3)c3ccccc3)N(Nc3ccccc3F)C2C(=O)N1c1ccccc1 (stereo not given),1,-0.173 (inactive),0.24,-0.0386,0.612,2.99,1.02,1.31,-0.0392,0.5,1.65,1.24,0.22,0.97,1.2,0.158,-1.18,0.667,1.1,0.294 (inactive)
[N-]=[N+]=NCc1ccccc1[C@H]1OC(c2ccc(OCCCO)cc2)=N[C@@]1(CCS(=O)(=O)c1ccccc1)C(=O)O,0.952,0.177 (inactive),0.212,-0.118,0.754,2.12,0.0621,0.367,-0.692,0.399,0.583,0.667,0.476,1.03,0.0192,-0.119,-0.959,-0.182,0.169,-6.31 (inactive)
O=C/C=C/c1ccc(-c2ccccc2)cc1,-1.04,-0.646 (inactive),-0.172,-0.0843,-0.202,-0.327,1.35,-0.789,0.438,-0.518,-0.221,-0.142,-0.164,-0.964,0.276,-0.377,0.294,-0.155,-0.484,0.0686 (inactive)
O=C1OCC=C[C@H]2OC34C=CCN(Cn5nnc6ccccc65)C(=O)[C@H]3N(CCO)C(=O)[C@@H]4[C@@H]12 (stereo not given in full),-1.46,-0.358 (inactive),-0.173,-0.171,0.935,0.32,-0.137,0.184,-1.43,-0.941,1.68,-0.696,-0.619,-1.41,-1.32,-1.46,-0.546,-1.17,-0.944,0.0848 (inactive)
CC(=O)NCCCC[C@@H]1NC(=O)[C@H]2C[C@@H](C(=O)O)[C@@H](c3cccc(OCCO)c3)N2C1=O,0.757,0.446 (inactive),0.348,-0.0644,0.415,1.05,1.32,1.29,1.11,0.587,0.246,1.21,0.398,0.984,1.29,1.12,-0.253,1.13,0.946,0.102 (inactive)
Cc1ccc(N2C(=O)c3ccccc3[C@@H](C(=O)NCCN3CCOCC3)[C@@H]2c2ccc(CO)cc2)nc1,0.132,0.309 (inactive),0.595,-0.162,-0.234,0.719,-0.496,-0.342,-1.27,-0.469,-0.227,-0.818,-0.317,-2.27,0.37,-1.08,-0.0724,-0.702,-0.183,1.09 (inactive)
COc1ccc(-c2cc3c(c(CCc4ccccc4)n2)[Si](C(C)C)(C(C)C)O[C@H]3c2ccccc2)cn1,-0.425,-0.161 (inactive),-0.0221,-0.162,-0.299,-0.405,0.0028,-0.605,-0.315,0.571,-0.0334,-0.547,0.16,0.285,0.432,0.0958,0.412,0.169,0.0926,-0.315 (inactive)
